From PubChem BioAssay
Activity calls are given as the source filed them.

What was measured:
[1] = compound effects on lung adenocarcinoma cell viability – A549, calcein-AM fluorescence, 48 h, basal, profiling panel (AID 1162); conditions: higher = more signal
[2] = compound effects on differentiated 3T3-L1 adipocyte viability – cell-based, 3T3-L1 adipocytes, calcein-AM fluorescence, 48 h, basal, profiling panel (AID 1163); conditions: 3T3-L1 adipocytes viability, higher = more signal
[3] = compound effects on hepatocellular carcinoma cell viability – HepG2, calcein-AM fluorescence, 48 h, basal, profiling panel (AID 1164); conditions: higher = more signal
[4] = compound effects on multiple myeloma cell viability – MM1S, calcein-AM fluorescence, 48 h, basal, profiling panel (AID 1165); conditions: higher = more signal
[5] = calcein-AM signal in unstimulated myeloma cells – cell-based, calcein-AM fluorescence, 48 h, PK04 Diversity Set, profiling panel (AID 1166); conditions: RPMI8226 myeloma viability, higher = more signal;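 note: cells grown under basal conditions without added stimulus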
[6] = JC-1 mitochondrial signal, unstimulated HepG2 cells – cell-based, JC-1 fluorescence, 24 h, 100 nL compound, profiling panel (AID 1167); conditions: HepG2 mitochondrial potential, higher = more signal
[7] = JC-1 mitochondrial signal, unstimulated adipocytes – cell-based, JC-1 fluorescence, 3T3-L1 adipocytes, 24 h, 100 nL compound, profiling panel (AID 1168); conditions: JC-1 mitochondrial fluorescence, higher = more signal, called active from +8 up or from −8 down
[8] = JC-1 mitochondrial signal, unstimulated myeloma cells – cell-based, JC-1 fluorescence, RPMI8226, 24 h, 100 nL compound, profiling panel (AID 1169); conditions: JC-1 mitochondrial potential fluorescence, higher = more signal
[9] = JC-1 mitochondrial signal, unstimulated MM1S myeloma – cell-based, JC-1 fluorescence, 24 h, 100 nL compound, profiling panel (AID 1170); conditions: MM1S mitochondrial potential, higher = more signal
[10] = resazurin metabolic signal in A549 cells – cell-based, resazurin fluorescence, 24 h, PK04 Diversity Set, profiling panel (AID 1171); conditions: A549 viability, higher = more signal, called active from +8 up or from −8 down
Note: test concentration not given here.

Compound | z-score [1] | z-score [2] | z-score [3] | z-score [4] | z-score [5] | z-score [6] | z-score [7] | z-score [8] | z-score [9] | z-score [10]
C=C(CC1([C@@H](NP(=O)(c2ccccc2)c2ccccc2)[C@H]2C[C@@H]2CCCC)CC1)c1ccccc1 | -0.665 | -0.523 | -0.721 | -2.74 | -3.25 | -2.48 | -0.841 (inactive) | -0.968 | -1.92 | 4.95 (inactive)
COCCOC(=O)N1C(=O)[C@@]2(c3cc(C#CC4(O)CCCCCC4)ccc31)[C@H](c1ccccc1OCCO)N1[C@H](c3ccccc3)[C@H](c3ccccc3)OC(=O)[C@H]1[C@@H]2C(=O)N1CCN(c2ncccn2)CC1 | -0.244 | -0.464 | 1.4 | -0.404 | -1.14 | 0.673 | 1.86 (inactive) | -0.965 | -1.05 | -0.461 (inactive)
COCCOC(=O)N1C(=O)[C@@]2(c3cc(C#CCC(C(=O)OC)C(=O)OC)ccc31)[C@H](c1ccccc1OCCO)N1[C@H](c3ccccc3)[C@H](c3ccccc3)OC(=O)[C@H]1[C@@H]2C(=O)N1CCN(c2ncccn2)CC1 | -0.0169 | 1.16 | 0.469 | -1.59 | -2.45 | 0.8 | 2.27 (inactive) | -0.78 | -0.522 | 0.934 (inactive)
O=C(c1ccccc1)N1C(=O)[C@]2(COC(c3ccc(OCCCO)cc3)=N2)Cc2ccccc21 | -0.525 | 0.6 | -0.92 | -1.72 | -3.77 | -1.23 | -0.03 (inactive) | -1.26 | -1.49 | -0.272 (inactive)
O=C1O[C@H](c2ccccc2)[C@H](c2ccccc2)N2[C@H]1[C@@H](C(=O)N1CCCCCCC1)[C@]1(C(=O)Nc3ccc(C#CC4=CCCCC4)cc31)[C@H]2c1ccc(OCCO)cc1 | -0.733 | 1.67 | -0.103 | -0.0425 | -1.4 | -1.68 | -5.35 (inactive) | -1.02 | -0.729 | -0.0973 (inactive)
C[N+](C)(C)CCCCNC(=O)[C@@H]1C[C@@H]2C(=O)N[C@@H](Cc3ccccc3)C(=O)N2[C@@H]1c1cccc(OCCO)c1 | 1.49 | -0.764 | 0.215 | 0.367 | 0.0971 | 1.58 | 0.924 (inactive) | 0.219 | -0.493 | -0.337 (inactive)
[N-]=[N+]=NCc1ccccc1C[C@]1(C(N)=O)COC(c2ccc(OCCCO)cc2)=N1 | 0.446 | 0.431 | 1.28 | -0.761 | 0.0881 | -0.234 | 1.16 (inactive) | -0.425 | 1.07 | -1.1 (inactive)
[N-]=[N+]=Nc1ccccc1[C@H]1OC(c2ccc(OCCCO)cc2)=N[C@@]1(CCS(=O)(=O)c1ccccc1)C(N)=O | 0.0833 | 0.733 | 0.0844 | -0.57 | 0.0418 | -0.93 | -0.235 (inactive) | -1.07 | 0.296 | 0.985 (inactive)
COCCOC(=O)N1C(=O)[C@@]2(c3cc(C#CCC(C(=O)OC)C(=O)OC)ccc31)[C@H](C(=O)Nc1nc3ccccc3s1)[C@H]1C(=O)O[C@H](c3ccccc3)[C@H](c3ccccc3)N1[C@@H]2c1ccccc1OCCO | 1.84 | 0.6 | 1.31 | -0.139 | 0.199 | -2.23 | 0.803 (inactive) | -0.859 | -1.19 | -0.454 (inactive)
COc1ccc(CCNC(=O)[C@@]2(Sc3ccc(C)cc3)CC(=O)N(C(C)C)[C@@H]2c2ccc(CO)cc2I)cc1 | 1.68 | 0.345 | 0.0217 | -3.07 | -2.32 | 0.529 | -0.139 (inactive) | -0.686 | -0.942 | -0.192 (inactive)
O=C(NCCN1CCOCC1)[C@@H]1c2ccccc2C(=O)N(C2CCCCC2)[C@H]1c1ccc(CO)cc1 | 1.37 | 1.19 | 2.16 | -0.165 | -1.03 | 3.08 | -0.0789 (inactive) | 0.0842 | 0.146 | 1.17 (inactive)
O=C(CS)NCCCCCCNC(=O)[C@@H]1C[C@@H]2C(=O)N[C@@H](Cc3ccccc3)C(=O)N2[C@@H]1c1cccc(OCCO)c1 | -0.55 | 0.363 | 0.371 | -0.204 | 0.537 | -1.28 | 0.476 (inactive) | 0.198 | -0.143 | -0.436 (inactive)
CN1C(=O)C2C=CC(C(O)C#Cc3ccccc3)N(N3CCCCC3)C2C1=O (stereo not given) | -0.388 | -0.382 | -0.149 | 0.241 | 0.609 | -0.242 | 0.567 (inactive) | 0.382 | -0.547 | -0.913 (inactive)
COC(=O)[C@@]1(Cc2ccc(F)cc2)[C@H]2c3cc(C(=O)N(C)C)n(Cc4ccccc4)c3C[C@H]2CN1C(=O)c1ccccc1 | -0.799 | -0.184 | -0.344 | -0.812 | -0.997 | 0.746 | -0.85 (inactive) | -0.28 | -0.529 | -0.631 (inactive)
O=C(c1ccccc1)N1Cc2ccccc2C[C@@]2(COC(c3ccc(OCCCO)cc3)=N2)C1=O | 0.603 | 0.697 | 0.81 | -0.516 | 0.0855 | 1.47 | -0.768 (inactive) | -0.676 | 0.392 | 2.08 (inactive)
CN(C)C(=O)[C@@]1(CCS(=O)(=O)c2ccccc2)COC(c2ccc(OCCCO)cc2)=N1 | -0.245 | -0.0285 | -1.28 | -2.08 | -2.36 | -1.09 | -0.0809 (inactive) | -0.476 | -1.49 | -2.54 (inactive)
